The values that follow come from ChEMBL document CHEMBL3988442, “University of Dundee, Small-Polar-MMV Screening Library” (2021).

In all, about 48,000 compounds went through this assay and about 13,000 (27%) showed an effect of 50% or more. The list shows a part of the results.

The test system of the assay is Wolbachia pipientis. Put plainly: Anti-Wolbachia Cell-Based Screen. Type of assay: functional. To be noted: 5 µM. Details: scale not given: in the data most compounds retested in dose-response had high values.
For the compound `Cc1cc(CC(=O)N(CC2CN(C)CCO2)c2nccs2)no1` (stereo not drawn), the “Percent Effect” value was -0.7073%.
Take `Cc1nc2ccccc2n1Cc1cc(C(=O)N(C)C2CCOC2)n[nH]1` (stereo not drawn): the “Percent Effect” value was 98.82%.
In the case of `COc1cccc(COC(C)C(=O)N(C)Cc2nnc3n2CCC3)c1` (stereo not drawn) it was -2.392%.
For `CN(C)C(=O)CN1CC[C@H]2CN(C3CCOCC3)C[C@@H]2C1=O.O=C(O)C(F)(F)F`, the “Percent Effect” value is given as -33.67%.
Turning to `CCN(C)C(=O)c1ncn2c(C3CCN(S(C)(=O)=O)CC3)ccnc12`, the “Percent Effect” value is -14.84%.
In the case of `CCn1ccnc1C1CCN(C(=O)C(O)c2ccc(Cl)cc2)CC1` (stereo not drawn) it was -5.147%.
`Cn1ccc2c(C(=O)N3CCC(C(N)=O)CC3)cccc21`: the “Percent Effect” value is given as 2.253%.
Turning to `Cc1csc(NC(=O)C2(C)CCCO2)n1` (stereo not drawn), the “Percent Effect” value is -5.614%.
For `O=C(c1cnc2c(c1)CCC2)N1CCCC(CO)(CC2CC2)C1` (stereo not drawn), the “Percent Effect” value is -2.632%.
`O=C(NCCNCC1CNc2ccnn2C1)c1ccc(F)cc1` (stereo not drawn): the “Percent Effect” value was -19.45%.
For `O=c1cc(CN2CCCC2)nc2n1CCCN(Cc1ccoc1)C2`, the “Percent Effect” value amounted to 85.96%.
For `O=C1N(Cc2cccc(F)c2F)CCCC1(O)CNC1CCCC1` (stereo not drawn), the “Percent Effect” value is listed as 4.204%.
With `Cc1cccc(C2(CNC(=O)CCN3C(=O)CCC3=O)CCCC2)c1`, the “Percent Effect” value was 3.863%.
For the compound `Cc1noc([C@]23COC[C@H]2CN(C(=O)Cc2ccsc2)C3)n1`, the “Percent Effect” value came to 110.7%.
Next, `Cc1ccccc1CS(=O)(=O)Cc1nc(C2CC2)no1`: -6.253%; `N[C@H]1CN(CCCOc2ccccc2)C[C@@H]1C1CC1`: -13.64%.
Next, `CCOc1nnc(CN2CCC(c3cc4ccccc4[nH]3)CC2)s1`: -12.75%.
Next, `Cc1cnc(CN2CCC(N(C)Cc3nnc(C)n3C)C2)cn1` (stereo not drawn): 0.1518%.
In the case of `OCc1ccc(OCC(F)(F)F)cc1`, the “Percent Effect” value came to 0.2216%.
With `COCc1nc2cc(NCc3scnc3C)ccc2o1`, the “Percent Effect” value was found to be 5.426%.
In the case of `CNC(=O)c1cc2c(nc1NCC(C)C)CCN(S(=O)(=O)C1CC1)CC2` it was -0.7375%; in that of `O=C1C[C@H]2CC[C@@H](CN1)N2C(=O)CCc1ccc2c(c1)OCO2`, 96.79%.
On to `Cc1cccc(NC(=O)c2ccc(-n3cncn3)nn2)n1`, for which the “Percent Effect” value was found to be -9.734%.
`Cc1cncc(CN2C[C@@H](O)[C@H](Oc3ccccc3)C2)c1`: the “Percent Effect” value is reported as 132.9%.
Next, `CCc1cc(CNC(=O)C2CCC(=O)N(Cc3ccccc3F)C2)on1` (stereo not drawn): -10.8%; `CN(C)C(=O)N1C[C@@H]2CC[C@H](C1)N(Cc1nnc(C3CC3)o1)C2`: 98.65%; `COc1ncccc1C(=O)N1CCCC1c1nc(-c2ccccc2)n[nH]1` (stereo not drawn): 0.4619%.
In the case of `CCN(CC)C(=O)Cn1ccc2cc(NC(=O)C3CCCO3)ccc21` (stereo not drawn), the “Percent Effect” value was -12.1%.
